High-throughput results (PubChem)
Compounds with a hit are over-represented: about 2.2% of the library has one in this group of screens.
MOR-DOR ag – agonists of human mu-delta opioid receptor heterodimerization; cells, OPRM1-OPRD1 heterodimerization, luminescence; activation, % at 9.3 µM; hit rate 0.3% among 340,000; AID 504326; in the data active = activation above about 18%
HTR5A ag ctr – activates human HTR5A in OPRM1-OPRD1 agonist counter-screen; activation, % at 9.3 µM; HTR5A agonist assay, luminescence, cell-based; hit rate 0.61% among 340,000; in the data active = activation mostly above about 9.5%, no sharp cut-off; inactive = mostly below about 7.6%
Target sequence (P47898 whole entry, looked up): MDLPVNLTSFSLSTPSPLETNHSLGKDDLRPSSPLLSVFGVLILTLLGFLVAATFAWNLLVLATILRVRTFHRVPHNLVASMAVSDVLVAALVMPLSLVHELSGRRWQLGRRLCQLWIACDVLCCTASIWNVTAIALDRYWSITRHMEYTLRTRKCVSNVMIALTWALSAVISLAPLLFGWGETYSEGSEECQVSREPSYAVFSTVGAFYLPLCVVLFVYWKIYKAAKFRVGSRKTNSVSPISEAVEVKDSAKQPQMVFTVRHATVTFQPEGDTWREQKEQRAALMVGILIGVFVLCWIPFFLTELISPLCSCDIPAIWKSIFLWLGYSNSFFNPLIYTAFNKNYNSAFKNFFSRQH
MOR-DOR inv ag-1 – inverse agonists of human mu-delta opioid receptor heterodimerization; hit rate 0.21% among 340,000; cell-based MOR-DOR heterodimer luminescence, inverse agonism; AID 504357; inhibition, % at 9.3 µM; in the data active = inhibition above about 22%, passing the limit was not always enough
HGIII-sPLA2 inh – Inhibits HGIII-sPLA2 liposome hydrolysis, primary screen; QFRET BODIPY PC-A2 liposome hydrolysis, fluorescence; hit rate 0.56% among 370,000; Q9NZ20; inhibition, % at 12.2 µM;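 active = inhibition above mean plus 3 SD of compounds lying within the high and low control bounds, cut at about 19% in these data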
HTR2A ag – activates the mouse 5-HT2A serotonin receptor | activation, % at 7.6 µM | P35363 | CHO-K1 mHTR2A beta-arrestin complementation, luminescence; percent of 30 µM serotonin response | hit rate 0.66% among 360,000;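 active = activation above a run cutoff, the mean activation of all tested compounds plus 3 SD, cut at about 14% in these data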
HTR5A inv ag – counter-screen for OPRM1-OPRD1 inverse agonists: human HTR5A inverse agonism | P47898 | HTR5A cell line, luminescence | AID 504634 | inhibition, % at 9.3 µM | hit rate 0.083% among 340,000; in the data active = inhibition mostly above about 23%, no sharp cut-off; inactive = mostly below about 18%
MOR-DOR inv ag-2 – inverse agonist of OPRM1-OPRD1 heterodimerization in HTR5A counter-screen; shares compounds with HTR5A inv ag; 190 tested, under 10 active; AID 504912; U2OS counter-screen cells, complementation luminescence; inhibition, % at 9.3 µM
HTR5A inv conf – HTR5A (human) inverse agonism, confirmation | shares compounds with HTR5A inv ag | 190 tested, under 10 active | AID 504916 | inhibition, % at 9.3 µM | HTR5A-expressing cells, luminescence
A number is an active result. Unless noted, no rule for the calls is given here.

How did CCNC(=O)c1cccc(NC(=O)c2cc(C3CC3)nc3c2cnn3C(C)C)c1 do in these assays?
MOR-DOR ag: inactive; HTR5A ag ctr: inactive; MOR-DOR inv ag-1: inactive; HGIII-sPLA2 inh: inactive; HTR2A ag: inactive; HTR5A inv ag: inactive

Results for COc1ccc(NC(=O)c2cnn(-c3ccccc3)c2C)cc1 ?
MOR-DOR ag: inactive; HTR5A ag ctr: inactive; MOR-DOR inv ag-1: inactive; HGIII-sPLA2 inh: inactive; HTR2A ag: inactive; HTR5A inv ag: inactive

What do the screens show for `COc1cc(/C=C2\SC(=S)N(NC(=O)c3ccccc3OC)C2=O)ccc1O`?
MOR-DOR ag: inactive; HTR5A ag ctr: inactive; MOR-DOR inv ag-1: inactive; HGIII-sPLA2 inh: inactive; HTR2A ag: inactive; HTR5A inv ag: 33; MOR-DOR inv ag-2: inactive; HTR5A inv conf: inactive

What do the screens show for `O=C1/C(=C\c2ccc(O)c(O)c2)SC(=S)N1Cc1ccccc1`?
MOR-DOR ag: inactive; HTR5A ag ctr: inactive; MOR-DOR inv ag-1: inactive; HGIII-sPLA2 inh: inactive; HTR2A ag: inactive; HTR5A inv ag: 30; MOR-DOR inv ag-2: inactive; HTR5A inv conf: inactive

Results for COCCCNC(=O)c1ccc2c(=O)n(Cc3ccc4c(c3)OCO4)c(=S)[nH]c2c1 ?
MOR-DOR ag: inactive; HTR5A ag ctr: inactive; MOR-DOR inv ag-1: inactive; HGIII-sPLA2 inh: inactive; HTR2A ag: inactive; HTR5A inv ag: 57; MOR-DOR inv ag-2: inactive; HTR5A inv conf: inactive

What do the screens show for `c1ccc(CC2=NCCN2)cc1`?
MOR-DOR ag: inactive; HTR5A ag ctr: inactive; MOR-DOR inv ag-1: inactive; HGIII-sPLA2 inh: inactive; HTR2A ag: inactive; HTR5A inv ag: inactive

What do the screens show for `COCCNC(=O)CSc1c2c(nc3ccc(Cl)cc13)CCCC2`?
MOR-DOR ag: inactive; HTR5A ag ctr: inactive; MOR-DOR inv ag-1: inactive; HGIII-sPLA2 inh: inactive; HTR2A ag: inactive; HTR5A inv ag: 43; MOR-DOR inv ag-2: inactive; HTR5A inv conf: inactive

Results for Cc1ccc(S(=O)(=O)N2CC[C@@]3(Cc4ccccc4)Cc4ccccc4C[C@@H]23)cc1 ?
HGIII-sPLA2 inh: inactive

What do the screens show for `CC(C)c1cc(C(=O)NCCc2cccs2)c(N)s1`?
HGIII-sPLA2 inh: inactive; HTR2A ag: inactive

What do the screens show for `Cc1cc(C(=O)CN2C(=O)C(=O)N(CCC3=CCCCC3)C2=O)c(C)n1C`?
MOR-DOR ag: inactive; HTR5A ag ctr: inactive; MOR-DOR inv ag-1: inactive; HGIII-sPLA2 inh: inactive; HTR2A ag: inactive; HTR5A inv ag: 37; MOR-DOR inv ag-2: inactive; HTR5A inv conf: inactive

How did CC1(C)Oc2ccc3ccc(=O)oc3c2/C(=C/N)C1=O do in these assays?
MOR-DOR ag: inactive; HTR5A ag ctr: inactive; MOR-DOR inv ag-1: inactive; HGIII-sPLA2 inh: inactive; HTR2A ag: inactive; HTR5A inv ag: inactive

Results for CCNC(=S)NNC(=O)c1cccn(Cc2ccc(Cl)cc2Cl)c1=O ?
MOR-DOR ag: inactive; HTR5A ag ctr: inactive; MOR-DOR inv ag-1: inactive; HGIII-sPLA2 inh: inactive; HTR2A ag: inactive; HTR5A inv ag: inactive

How did COc1ccc(/C=C/C(=O)NC(=S)NNC(=O)c2c(-c3ccccc3)noc2C)cc1 do in these assays?
MOR-DOR ag: inactive; HTR5A ag ctr: inactive; MOR-DOR inv ag-1: inactive; HGIII-sPLA2 inh: inactive; HTR2A ag: inactive; HTR5A inv ag: 49; MOR-DOR inv ag-2: inactive; HTR5A inv conf: inactive

How did CCN(CC)S(=O)(=O)c1cccc(C(=O)N/N=C/c2cc(OC)c(O)c(OC)c2)c1 do in these assays?
MOR-DOR ag: inactive; HTR5A ag ctr: inactive; MOR-DOR inv ag-1: inactive; HGIII-sPLA2 inh: inactive; HTR2A ag: inactive; HTR5A inv ag: inactive

How did COC(=O)[C@]12C[C@H](CC(=O)NCCCCc3ccccc3)C(=O)N(Cc3ccc(Cl)cc3Cl)C1=C[C@H](C(C)(C)C)O[C@@H]2C do in these assays?
HGIII-sPLA2 inh: inactive

How did CN(C)c1ccc(/C=C/c2ccc3ccccc3[n+]2C)cc1 do in these assays?
MOR-DOR ag: inactive; HTR5A ag ctr: inactive; MOR-DOR inv ag-1: inactive; HGIII-sPLA2 inh: 19; HTR2A ag: inactive; HTR5A inv ag: 29; MOR-DOR inv ag-2: inactive; HTR5A inv conf: inactive

What do the screens show for `CC(=O)N1CCc2cc(Br)cc(S(=O)(=O)N3CCN(c4ccccn4)CC3)c21`?
MOR-DOR ag: inactive; HTR5A ag ctr: inactive; MOR-DOR inv ag-1: inactive; HGIII-sPLA2 inh: inactive; HTR2A ag: inactive; HTR5A inv ag: 46; MOR-DOR inv ag-2: inactive; HTR5A inv conf: inactive

How did CN(C)c1nc(-c2ccccc2)c2cc(Cl)ccc2n1 do in these assays?
MOR-DOR ag: inactive; HTR5A ag ctr: inactive; MOR-DOR inv ag-1: inactive; HGIII-sPLA2 inh: inactive; HTR2A ag: inactive; HTR5A inv ag: inactive

How did CCOc1cc(/C=C2/SC(=S)N(CC3CCCO3)C2=O)ccc1O (stereo unspecified) do in these assays?
MOR-DOR ag: inactive; HTR5A ag ctr: inactive; MOR-DOR inv ag-1: inactive; HGIII-sPLA2 inh: inactive; HTR2A ag: inactive; HTR5A inv ag: 31; MOR-DOR inv ag-2: inactive; HTR5A inv conf: inactive

Results for O=C1/C(=C\c2ccc(O)c(O)c2)N=C2CCCCCN12 ?
MOR-DOR ag: inactive; HTR5A ag ctr: inactive; MOR-DOR inv ag-1: inactive; HGIII-sPLA2 inh: inactive; HTR2A ag: inactive; HTR5A inv ag: 27; MOR-DOR inv ag-2: inactive; HTR5A inv conf: inactive

How did Clc1cccc(CN2CCC3CC2c2cc(N4CCCCC4)ccc23)c1 (stereo unspecified) do in these assays?
MOR-DOR ag: inactive; HTR5A ag ctr: inactive; MOR-DOR inv ag-1: inactive; HGIII-sPLA2 inh: inactive; HTR2A ag: inactive; HTR5A inv ag: 28; MOR-DOR inv ag-2: inactive; HTR5A inv conf: inactive

Results for O=C1/C(=C/c2ccccc2)N=C(N2CCOCC2)N1c1cccc(Cl)c1 ?
MOR-DOR ag: inactive; HTR5A ag ctr: inactive; MOR-DOR inv ag-1: inactive; HGIII-sPLA2 inh: inactive; HTR2A ag: inactive; HTR5A inv ag: 33; MOR-DOR inv ag-2: inactive; HTR5A inv conf: inactive

Results for COC(=O)[C@]12C[C@H](CC(=O)NCC3CCCCC3)C(=O)N(Cc3cccc4ccccc34)C1=C[C@H](C1CCCC1)O[C@@H]2C ?
HGIII-sPLA2 inh: inactive

Results for Cc1ccc(CCNC(=O)C2CCN(S(=O)(=O)c3cccc4nsnc34)CC2)cc1 ?
MOR-DOR ag: inactive; HTR5A ag ctr: inactive; MOR-DOR inv ag-1: inactive; HGIII-sPLA2 inh: inactive; HTR2A ag: inactive; HTR5A inv ag: 47; MOR-DOR inv ag-2: inactive; HTR5A inv conf: inactive

How did Cn1cc(Cl)c(-c2n[nH]c(=S)n2-c2ccc(F)cc2)n1 do in these assays?
MOR-DOR ag: inactive; HTR5A ag ctr: inactive; MOR-DOR inv ag-1: inactive; HGIII-sPLA2 inh: inactive; HTR2A ag: inactive; HTR5A inv ag: inactive

What do the screens show for `c1ccc(-c2ccc(C3=Nn4c(nnc4-c4ccccn4)SC3)cc2)cc1`?
HGIII-sPLA2 inh: inactive

Results for N=c1c2c(ccn1Cc1ccccc1)Oc1ccc3ccccc3c1C2c1ccccc1 (stereo unspecified) ?
HGIII-sPLA2 inh: inactive

Results for COc1cc(/C=C2/SC(=S)N(Cc3ccccc3)C2=O)ccc1O ?
MOR-DOR ag: inactive; HTR5A ag ctr: inactive; MOR-DOR inv ag-1: inactive; HGIII-sPLA2 inh: inactive; HTR2A ag: inactive; HTR5A inv ag: 30; MOR-DOR inv ag-2: inactive; HTR5A inv conf: inactive
